# Source: paper PMC11062922 (Nature Chemical Biology, 2023)
# Like-named read-outs stand apart in the source and are kept apart here.
# Tests used:
# AAK1 = conditions: read-out: apparent Kd, n = 1
# AURKA = conditions: read-out: apparent Kd, n = 1
# [1] = compound concentrations:100 nM and 1000 nM (sheet 'Lestaurtinib' of Supplementary Table 1),run:Lestaurtinib_02339_R2,Plate:MR001
# [2] = compound concentrations:100 nM and 1000 nM (sheet 'Lestaurtinib' of Supplementary Table 1),run:Lestaurtinib_02339_R3,Plate:MR001
# [3] = compound concentrations:100 nM and 1000 nM (sheet 'Lestaurtinib' of Supplementary Table 1),run:Lestaurtinib_02367_R1,Plate:MR003
# [4] = compound concentrations:100 nM and 1000 nM (sheet 'Lestaurtinib' of Supplementary Table 1),run:Lestaurtinib_02367_R2,Plate:MR003
# [5] = compound concentrations:100 nM and 1000 nM (sheet 'Lestaurtinib' of Supplementary Table 1),run:Lestaurtinib_02367_R3,Plate:MR003
# [6] = compound concentrations:100 nM and 1000 nM (sheet 'Lestaurtinib' of Supplementary Table 1),run:Lestaurtinib_02381_R3,Plate:MR004
substance,measurement,setting,value
Lestaurtinib,potency estimated from few doses,AAK1; [1],85.5 nM
same,potency estimated from few doses,AAK1; [2],53.3 nM
same,potency estimated from few doses,"AAK1; compound concentrations:100 nM and 1000 nM (sheet 'Lestaurtinib' of Supplementary Table 1),run:Lestaurtinib_02364_R3,Plate:MR002",69.8 nM
same,potency estimated from few doses,AAK1; [3],65.4 nM
same,potency estimated from few doses,AAK1; [4],78.3 nM
same,potency estimated from few doses,AAK1; [5],77.2 nM
same,potency estimated from few doses,"AAK1; compound concentrations:100 nM and 1000 nM (sheet 'Lestaurtinib' of Supplementary Table 1),run:Lestaurtinib_02381_R1,Plate:MR004",66.8 nM
same,potency estimated from few doses,AAK1; [6],45.5 nM
same,potency estimated from few doses,"AAK1; compound concentrations:100 nM and 1000 nM (sheet 'Lestaurtinib' of Supplementary Table 1),run:Lestaurtinib_02407_R1,Plate:MR005",63.9 nM
same,potency estimated from few doses,"AAK1; compound concentrations:100 nM and 1000 nM (sheet 'Lestaurtinib' of Supplementary Table 1),run:Lestaurtinib_02407_R2,Plate:MR005",53.3 nM
same,potency estimated from few doses,"AAK1; compound concentrations:100 nM and 1000 nM (sheet 'Lestaurtinib' of Supplementary Table 1),run:Lestaurtinib_02407_R3,Plate:MR005",73.1 nM
same,potency estimated from few doses,"AAK1; compound concentrations:100 nM and 1000 nM (sheet 'Lestaurtinib' of Supplementary Table 1),run:Lestaurtinib_02422_R2,Plate:MR006",18.9 nM
same,potency estimated from few doses,"AAK1; compound concentrations:100 nM and 1000 nM (sheet 'Lestaurtinib' of Supplementary Table 1),run:Lestaurtinib_02422_R3,Plate:MR006",72.2 nM
same,potency estimated from few doses,"AAK1; compound concentrations:100 nM and 1000 nM (sheet 'Lestaurtinib' of Supplementary Table 1),run:Lestaurtinib_02437_R2,Plate:MR007",69.6 nM
same,potency estimated from few doses,"AAK1; compound concentrations:100 nM and 1000 nM (sheet 'Lestaurtinib' of Supplementary Table 1),run:Lestaurtinib_02438_R1,Plate:MR008",74.4 nM
same,potency estimated from few doses,"AAK1; compound concentrations:100 nM and 1000 nM (sheet 'Lestaurtinib' of Supplementary Table 1),run:Lestaurtinib_02438_R2,Plate:MR008",72.4 nM
same,potency estimated from few doses,"AAK1; compound concentrations:100 nM and 1000 nM (sheet 'Lestaurtinib' of Supplementary Table 1),run:Lestaurtinib_02443_R1,Plate:MR009",59.8 nM
same,potency estimated from few doses,"AAK1; compound concentrations:100 nM and 1000 nM (sheet 'Lestaurtinib' of Supplementary Table 1),run:Lestaurtinib_02443_R2,Plate:MR009",72.4 nM
same,potency estimated from few doses,"AAK1; compound concentrations:100 nM and 1000 nM (sheet 'Lestaurtinib' of Supplementary Table 1),run:Lestaurtinib_02473_R1,Plate:MR010",56.2 nM
same,potency estimated from few doses,"AAK1; compound concentrations:100 nM and 1000 nM (sheet 'Lestaurtinib' of Supplementary Table 1),run:Lestaurtinib_02473_R3,Plate:MR010",40.1 nM
same,potency estimated from few doses,"AAK1; compound concentrations:100 nM and 1000 nM (sheet 'Lestaurtinib' of Supplementary Table 1),run:Lestaurtinib_02482_R1,Plate:MR011",62.4 nM
same,potency estimated from few doses,"AAK1; compound concentrations:100 nM and 1000 nM (sheet 'Lestaurtinib' of Supplementary Table 1),run:Lestaurtinib_02482_R2,Plate:MR011",81.9 nM
same,potency estimated from few doses,"AAK1; compound concentrations:100 nM and 1000 nM (sheet 'Lestaurtinib' of Supplementary Table 1),run:Lestaurtinib_02482_R3,Plate:MR011",69.5 nM
same,potency estimated from few doses,"AAK1; compound concentrations:100 nM and 1000 nM (sheet 'Lestaurtinib' of Supplementary Table 1),run:Lestaurtinib_02487_R1,Plate:MR012",45.5 nM
same,potency estimated from few doses,"AAK1; compound concentrations:100 nM and 1000 nM (sheet 'Lestaurtinib' of Supplementary Table 1),run:Lestaurtinib_02487_R2,Plate:MR012",64.8 nM
same,potency estimated from few doses,"AAK1; compound concentrations:100 nM and 1000 nM (sheet 'Lestaurtinib' of Supplementary Table 1),run:Lestaurtinib_02487_R3,Plate:MR012",70.8 nM
same,potency estimated from few doses,"AAK1; compound concentrations:100 nM and 1000 nM (sheet 'Lestaurtinib' of Supplementary Table 1),run:Lestaurtinib_02496_R1,Plate:MR013",93.7 nM
same,potency estimated from few doses,"AAK1; compound concentrations:100 nM and 1000 nM (sheet 'Lestaurtinib' of Supplementary Table 1),run:Lestaurtinib_02496_R2,Plate:MR013",80.9 nM
same,potency estimated from few doses,"AAK1; compound concentrations:100 nM and 1000 nM (sheet 'Lestaurtinib' of Supplementary Table 1),run:Lestaurtinib_02566_R1,Plate:MR014",85.4 nM
same,potency estimated from few doses,"AAK1; compound concentrations:100 nM and 1000 nM (sheet 'Lestaurtinib' of Supplementary Table 1),run:Lestaurtinib_02566_R2,Plate:MR014",74.9 nM
same,potency estimated from few doses,"AAK1; compound concentrations:100 nM and 1000 nM (sheet 'Lestaurtinib' of Supplementary Table 1),run:Lestaurtinib_02572_R1,Plate:MR015",46 nM
same,potency estimated from few doses,"AAK1; compound concentrations:100 nM and 1000 nM (sheet 'Lestaurtinib' of Supplementary Table 1),run:Lestaurtinib_02572_R2,Plate:MR015",79.8 nM
same,potency estimated from few doses,"AAK1; compound concentrations:100 nM and 1000 nM (sheet 'Lestaurtinib' of Supplementary Table 1),run:Lestaurtinib_02572_R3,Plate:MR015",95.8 nM
same,potency estimated from few doses,"AAK1; compound concentrations:100 nM and 1000 nM (sheet 'Lestaurtinib' of Supplementary Table 1),run:Lestaurtinib_02577_R1,Plate:MR016",58.2 nM
same,potency estimated from few doses,"AAK1; compound concentrations:100 nM and 1000 nM (sheet 'Lestaurtinib' of Supplementary Table 1),run:Lestaurtinib_02577_R2,Plate:MR016",52.8 nM
same,potency estimated from few doses,"AAK1; compound concentrations:100 nM and 1000 nM (sheet 'Lestaurtinib' of Supplementary Table 1),run:Lestaurtinib_02577_R3,Plate:MR016",59.6 nM
same,potency estimated from few doses,"AAK1; compound concentrations:100 nM and 1000 nM (sheet 'Lestaurtinib' of Supplementary Table 1),run:Lestaurtinib_02584_R1,Plate:MR017",83.9 nM
same,potency estimated from few doses,"AAK1; compound concentrations:100 nM and 1000 nM (sheet 'Lestaurtinib' of Supplementary Table 1),run:Lestaurtinib_02584_R2,Plate:MR017",61 nM
same,potency estimated from few doses,"AAK1; compound concentrations:100 nM and 1000 nM (sheet 'Lestaurtinib' of Supplementary Table 1),run:Lestaurtinib_02584_R3,Plate:MR017",88.2 nM
same,potency estimated from few doses,"AAK1; compound concentrations:100 nM and 1000 nM (sheet 'Lestaurtinib' of Supplementary Table 1),run:Lestaurtinib_02601_R1,Plate:MR018",68.7 nM
same,potency estimated from few doses,"AAK1; compound concentrations:100 nM and 1000 nM (sheet 'Lestaurtinib' of Supplementary Table 1),run:Lestaurtinib_02601_R3,Plate:MR018",47.3 nM
same,potency estimated from few doses,"AAK1; compound concentrations:100 nM and 1000 nM (sheet 'Lestaurtinib' of Supplementary Table 1),run:Lestaurtinib_02606_R1,Plate:MR019",69.9 nM
same,potency estimated from few doses,"AAK1; compound concentrations:100 nM and 1000 nM (sheet 'Lestaurtinib' of Supplementary Table 1),run:Lestaurtinib_02606_R2,Plate:MR019",73.7 nM
same,potency estimated from few doses,"AAK1; compound concentrations:100 nM and 1000 nM (sheet 'Lestaurtinib' of Supplementary Table 1),run:Lestaurtinib_02624_R1,Plate:MR020",52 nM
same,potency estimated from few doses,"AAK1; compound concentrations:100 nM and 1000 nM (sheet 'Lestaurtinib' of Supplementary Table 1),run:Lestaurtinib_02624_R2,Plate:MR020",66.6 nM
same,potency estimated from few doses,"AAK1; compound concentrations:100 nM and 1000 nM (sheet 'Lestaurtinib' of Supplementary Table 1),run:Lestaurtinib_02624_R3,Plate:MR020",69.8 nM
same,potency estimated from few doses,"AAK1; compound concentrations:100 nM and 1000 nM (sheet 'Lestaurtinib' of Supplementary Table 1),run:Lestaurtinib_02724_R1,Plate:MR021",69.4 nM
same,potency estimated from few doses,"AAK1; compound concentrations:100 nM and 1000 nM (sheet 'Lestaurtinib' of Supplementary Table 1),run:Lestaurtinib_02741_R2,Plate:MR023",113 nM
same,potency estimated from few doses,"AAK1; compound concentrations:100 nM and 1000 nM (sheet 'Lestaurtinib' of Supplementary Table 1),run:Lestaurtinib_02741_R3,Plate:MR023",89.7 nM
same,potency estimated from few doses,"AAK1; compound concentrations:100 nM and 1000 nM (sheet 'Lestaurtinib' of Supplementary Table 1),run:Lestaurtinib_02748_R1,Plate:MR024",64.3 nM
same,potency estimated from few doses,"AAK1; compound concentrations:100 nM and 1000 nM (sheet 'Lestaurtinib' of Supplementary Table 1),run:Lestaurtinib_02748_R2,Plate:MR024",53.8 nM
same,potency estimated from few doses,"AAK1; compound concentrations:100 nM and 1000 nM (sheet 'Lestaurtinib' of Supplementary Table 1),run:Lestaurtinib_02748_R3,Plate:MR024",68.7 nM
same,potency estimated from few doses,"AAK1; compound concentrations:100 nM and 1000 nM (sheet 'Lestaurtinib' of Supplementary Table 1),run:Lestaurtinib_02752_R1,Plate:MR025",98.6 nM
same,potency estimated from few doses,"AAK1; compound concentrations:100 nM and 1000 nM (sheet 'Lestaurtinib' of Supplementary Table 1),run:Lestaurtinib_02765_R3,Plate:MR026",84.5 nM
same,potency estimated from few doses,"AAK1; compound concentrations:100 nM and 1000 nM (sheet 'Lestaurtinib' of Supplementary Table 1),run:Lestaurtinib_02766_R1,Plate:MR027",55 nM
same,potency estimated from few doses,"AAK1; compound concentrations:100 nM and 1000 nM (sheet 'Lestaurtinib' of Supplementary Table 1),run:Lestaurtinib_02768_R3,Plate:MR028",80.1 nM
same,potency estimated from few doses,"AAK1; compound concentrations:100 nM and 1000 nM (sheet 'Lestaurtinib' of Supplementary Table 1),run:Lestaurtinib_02795_R1,Plate:MR022",81.4 nM
same,potency estimated from few doses,"AAK1; compound concentrations:100 nM and 1000 nM (sheet 'Lestaurtinib' of Supplementary Table 1),run:Lestaurtinib_02795_R3,Plate:MR022",154 nM
same,potency estimated from few doses,"AAK1; compound concentrations:100 nM and 1000 nM (sheet 'Lestaurtinib' of Supplementary Table 1),run:Lestaurtinib_02802_R1,Plate:MR029",67.9 nM
same,potency estimated from few doses,"AAK1; compound concentrations:100 nM and 1000 nM (sheet 'Lestaurtinib' of Supplementary Table 1),run:Lestaurtinib_02802_R2,Plate:MR029",50.7 nM
same,potency estimated from few doses,"AAK1; compound concentrations:100 nM and 1000 nM (sheet 'Lestaurtinib' of Supplementary Table 1),run:Lestaurtinib_02896_R1,Plate:MR030",73.7 nM
same,potency estimated from few doses,"AAK1; compound concentrations:100 nM and 1000 nM (sheet 'Lestaurtinib' of Supplementary Table 1),run:Lestaurtinib_02896_R3,Plate:MR030",71.3 nM
same,potency estimated from few doses,"AAK1; compound concentrations:100 nM and 1000 nM (sheet 'Lestaurtinib' of Supplementary Table 1),run:Lestaurtinib_03172_R2,Plate:MR031",56 nM
same,potency estimated from few doses,"AAK1; compound concentrations:100 nM and 1000 nM (sheet 'Lestaurtinib' of Supplementary Table 1),run:Lestaurtinib_03172_R3,Plate:MR031",66.8 nM
same,potency estimated from few doses,"AAK1; compound concentrations:100 nM and 1000 nM (sheet 'Lestaurtinib' of Supplementary Table 1),run:Lestaurtinib_03252_R1,Plate:MR032",96.3 nM
same,potency estimated from few doses,"AAK1; compound concentrations:100 nM and 1000 nM (sheet 'Lestaurtinib' of Supplementary Table 1),run:Lestaurtinib_03260_R1,Plate:MR033",73.1 nM
same,potency estimated from few doses,"AAK1; compound concentrations:100 nM and 1000 nM (sheet 'Lestaurtinib' of Supplementary Table 1),run:Lestaurtinib_03260_R2,Plate:MR033",77.8 nM
same,potency estimated from few doses,"AURKA; compound concentrations:100 nM and 1000 nM (sheet 'Lestaurtinib' of Supplementary Table 1),run:Lestaurtinib_02339_R1,Plate:MR001",20 nM
same,potency estimated from few doses,AURKA; [1],18 nM
same,potency estimated from few doses,AURKA; [2],18.4 nM
same,potency estimated from few doses,"AURKA; compound concentrations:100 nM and 1000 nM (sheet 'Lestaurtinib' of Supplementary Table 1),run:Lestaurtinib_02364_R2,Plate:MR002",21.3 nM
same,potency estimated from few doses,AURKA; [3],16.3 nM
same,potency estimated from few doses,AURKA; [4],18.4 nM
same,potency estimated from few doses,AURKA; [5],18.1 nM
same,potency estimated from few doses,AURKA; [6],17.5 nM
